Screening results: PubChem BioAssay, several laboratories
This excerpt belongs to a sample that is enriched for hits.
CD11b adhes inh – blocks human CD11b/CD18 adhesion to fibrinogen. P05107+P11215. K562 CD11b/CD18 adhesion to fibrinogen, ATPlite luminescence; Mn2+ added to activate the integrin. inhibition, % at 10 µM. hit rate 0.54% among 93,000. AID 1497;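 active = primary inhibition of 50% or more at 10 µM, then 40% or more on retest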
CD11b adhes enh – increases human CD11b/CD18 adhesion to fibrinogen. P05107+P11215. K562 CD11b/CD18 adhesion to fibrinogen, ATPlite luminescence. activation, % at 10 µM. hit rate 0.07% among 93,000;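 active = 10 µM primary screen giving 50% or more activity, confirmed by 40% or more on retest at that dose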
D1 mod – allosteric modulators of human D1 dopamine receptor; HEK293 D1, CRE-luciferase, dopamine EC30 potentiation; actives deviate in either direction; B-score at 10 µM; hit rate 5.9% among 58,000; AID 641;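 active = luminescence count or its row- and column-corrected plate score outside the 99.7% band of the plate's sample wells, on either side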
Target sequence (P21728 whole entry, looked up): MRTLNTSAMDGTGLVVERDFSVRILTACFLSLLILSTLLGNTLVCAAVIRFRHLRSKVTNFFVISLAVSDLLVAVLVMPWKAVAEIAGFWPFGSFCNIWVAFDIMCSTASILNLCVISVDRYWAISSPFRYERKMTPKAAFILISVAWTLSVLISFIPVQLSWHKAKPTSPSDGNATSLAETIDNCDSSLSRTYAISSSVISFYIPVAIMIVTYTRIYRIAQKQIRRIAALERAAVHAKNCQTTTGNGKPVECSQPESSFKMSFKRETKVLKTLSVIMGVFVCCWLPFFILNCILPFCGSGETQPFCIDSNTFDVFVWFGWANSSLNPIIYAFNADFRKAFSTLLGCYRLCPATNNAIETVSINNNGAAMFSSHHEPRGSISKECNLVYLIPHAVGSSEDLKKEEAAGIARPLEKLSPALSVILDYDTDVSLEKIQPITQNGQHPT
PTK2B oligo ant – blocks oligomerization of human Pyk2 in cells | Q14289 | Q293 cells, Pyk2 FERM NanoBiT luminescence; active compounds read low | z-score (the deposit names both 25 µM and 10 µM) | hit rate 0.83% among 99,000;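 active = Z-score of -3 or lower, scaled per plate to the spread of control and sample wells; inactive = z-score above -3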;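 also: negative z-score means lost luminescence so less FERM oligomerization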
FAK inh – inhibitors of human focal adhesion kinase. Q05397. biochemical FAK kinase activity assay. inhibition, %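 (tested at 7 µM)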. hit rate 0.84% among 97,000. AID 727; in the data active = inhibition above about 19%;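 also: 0% = DMSO and 100% = reference compound high control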
DAT uptake mod – modulates human dopamine transporter uptake under cocaine. Q01959. LLC-PK1 hDAT cells, [14C]-dopamine uptake with cocaine IC80; actives deviate in either direction. B-score at 10 µM. hit rate 1.3% among 110,000. AID 449768;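 active = Z score or B-score, a plate-position-corrected score, falls beyond the plate's 99.7% confidence bounds, in either direction; inactive = both scores lie inside the 99.7% bounds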;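 also: scored against the spread of the other compound wells on the same plate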
An asterisk follows results filed as active; / = not tested or not shown.

SMILES	CD11b adhes inh	CD11b adhes enh	D1 mod	PTK2B oligo ant	FAK inh	DAT uptake mod
CCCC(C)c1nnc(NC(=O)c2cc(C(=O)OC)cc([N+](=O)[O-])c2)s1 (configuration not stated)	/	/	/	-1.9	-5	0.003
Cc1ccc(NC(=O)c2ccc(Cl)c(N3C(=O)C=CC3=O)c2)cc1	/	/	/	0.05	-9	-0.0099
CCOC(=O)N1CCN(C(=O)c2noc(C(C)C)c2[N+](=O)[O-])CC1	/	/	/	/	/	-0.19
O=C(Cc1coc(-c2ccc(F)cc2)n1)NCc1ccccc1	-10	-4	0.71	-0.72	/	1.1
Fc1ccc(CSc2nc3ccccc3[nH]2)c2ccccc12	77*	-8	/	-1.1	6	0.96
Cc1cc(C)c2[nH]c(=O)c(CN(CC3CCCO3)C(=O)c3cnccn3)cc2c1 (configuration not stated)	38	-2	-0.43	-0.1	-4	2.5*
O=C(NC1CCCCC1)c1noc2c1CCCCC2	-23	2	-0.11	0.23	/	0.45
Cc1ccc(Nc2nc(Cl)nc(N(C)C#N)n2)cc1	/	/	/	1.3	2	0.12
CCN1CCCC1CNC(=O)c1cc(NC(C)=O)c(N(C)C)cc1OC (configuration not stated)	/	/	0.42	0.14	1	-1.2
Cc1ccc2cccc(Oc3cnccn3)c2n1	-9	0	-0.034	0.37	-1	-1.9*
O=C(O)C[C@H](O)C[C@H](O)/C=C/c1c(C2CC2)nc2ccccc2c1-c1ccc(F)cc1	/	/	/	/	/	0.83
Cc1cc(C(=O)Nc2cccc(C(=O)O)c2)c(C)o1	-2	2	/	0.66	0	-1.2
Cc1onc(-c2ccccc2)c1C(=O)Nc1nnc(-c2ccncc2)s1	10	3	0.41	-3.2*	-1	-0.37
Cc1ccc(-n2nc3c(c2NC(=O)c2ccc(S(=O)(=O)N4CCOCC4)cc2)CSC3)c(C)c1	-10	80*	-1.4	-0.3	2	-0.11
COc1ccc(/C=N/NC(=O)C2CCN(c3ncc(C(F)(F)F)cc3Cl)CC2)cc1	/	/	/	-1.1	2	1.1
O=c1cc(CN2CCOCC2)nc(C2CC2)[nH]1	-7	0	/	-0.27	-4	-7.2*
CC(C)(C)C(=O)Nc1nc(=S)ss1	66*	-6	/	-0.04	-1	-0.0079
COc1cccc(CNCCSc2nnnn2C)c1OC	-3	-4	/	0.16	1	-0.64
Cc1ccc2nsnc2c1S(=O)(=O)N1CCN(CCc2ccccc2)CC1	-10	-2	-4.7*	0.2	0	4.3*
CCOC(=O)N1CCN(C(=O)c2oc3ccc(S(=O)(=O)N4CCCCCC4)cc3c2C)CC1	13	-4	-0.74	-0.16	-1	-8.1*
CC1(C)CC(=O)c2sc(N3CCCCC3)nc2C1	0	-4	0.96	0.12	5	0.39
O=C(CSc1n[nH]c(-c2cc(Cl)ccc2Cl)n1)NCCN1C(=O)CSC1=O	9	-2	/	/	/	/
CC(=O)N1CCN(c2ccc(OC[C@H]3CO[C@](Cn4ccnc4)(c4ccc(Cl)cc4Cl)O3)cc2)CC1	/	/	/	/	/	3.8*
N#Cc1c(N)c(C(=O)c2ccccc2)n2c1CCC2	-22	-1	-0.25	0.64	-1	0.18
CCOC(=O)C1=C(O)/C(=C/c2cn(CC(=O)N3CCCC3)c3ccccc23)SC1=Nc1ccccc1	/	/	/	0.22	7	-8.3*
SMILES	CD11b adhes inh	CD11b adhes enh	D1 mod	PTK2B oligo ant	FAK inh	DAT uptake mod
CSc1ccc(/C=N/NC(=O)CNc2cccc3ccccc23)cc1	0	33	/	/	/	/
COCCCNC(CC(=O)Nc1ccc(N(C)C)cc1)C(=O)O (configuration not stated)	/	/	-0.64	/	/	/
CCOC(=O)c1nn(-c2ccccc2)c(-c2ccccc2)c1C(=O)c1ccccc1	/	/	/	-3.5*	0	-2.1
Cc1cc(C)c(C#N)c(SCC2COc3ccccc3O2)n1 (configuration not stated)	-15	5	0.069	-3.3*	-6	-0.2
O=C(NC1CCCC1)C(c1ccccc1)N(Cc1ccc2c(c1)OCO2)C(=O)Cc1cccs1 (configuration not stated)	/	/	/	-3.1*	-1	1.4
NC1=NC[C@H](Cc2ccc(O)cc2)N1CCCCC1CCCCC1	/	/	/	/	/	-4.1*
COc1c(C)cccc1C(=O)Nc1ccc(N2CCN(S(C)(=O)=O)CC2)cc1	-17	4	-0.0028	-0.38	3	-7.9*
O=C(CSc1nc2ccccc2o1)Nc1nc2c(s1)CCCC2	/	/	-2.4*	/	/	/
Cc1ccc(C(=O)c2coc3c2C(=O)C(=O)c2ccccc2-3)cc1	-30	-1	/	-2.4	6	0.098
CCOC(=O)c1sc(NC(=O)c2cccnc2)c(C#N)c1C	63*	-9	/	0.57	-5	-1.5
Cc1cc(C)cc(Nc2ncc3c(n2)CCCC3=O)c1	-6	1	-5*	0.26	1	-0.52
Cc1ccc(C)c(OC(=O)c2cncc(Br)c2)c1	/	/	/	0.71	/	/
COc1ccc(-c2ccc3oc(-c4ccc(OC)cc4)c(C#CC4(O)CCCCC4)c3c2)cc1	/	/	/	/	/	-0.37
CCc1nnc(NC(=O)CSc2nccn2-c2cc(C)cc(C)c2)s1	1	11	-0.66	/	5	-0.065
Clc1ccc(Nc2nc(C3CC3)cs2)cc1	35	-4	/	/	17	/
O=C(c1ccccc1)c1cncc(Br)c1	-1	0	1.1	-0.02	3	-8.1*
CCC(=O)N(CC(=O)Nc1sc(C)c(C)c1C(N)=O)C1CCCCC1	0	-3	/	0.16	1	0.2
CCn1c2ccccc2c2cc(NC(=O)CSc3nnc(-c4ccccc4OC)n3N)ccc21	2	3	0.2	-0.83	11	2.8*
Cc1ccc(S(=O)(=O)NC(CC(=O)O)c2ccccc2)c(C)c1 (configuration not stated)	/	/	-0.2	0.22	-1	-0.29
CCOC(=O)CN1CCc2c(C)nc3c(-c4ccc(OC)c(OC)c4)cnn3c21	0	5	/	-0.6	-1	-0.014
COc1cc(-c2nc3cnccn3c2Nc2ccc3c(c2)OCCO3)ccc1O	5	4	-0.93	-0.66	/	0.028
Cc1cc(C)n(-c2nc3c(c(=O)n(C)c(=O)n3C)n2CC(O)COc2ccccc2C)n1 (configuration not stated)	/	/	/	/	1	/
COc1cccc(C(=O)Nc2cc(=O)n(C)c(=O)n2C)c1	/	/	0.3	/	/	0.0098
